# This excerpt belongs to a sample that is enriched for hits.
# STK33 kin inh – human STK33 kinase inhibition; ADP-Glo luminescence, MBP substrate; inhibition, % at 12.5 µM; actives 0.44% (n = 27,000); AID 2322; in the data active = inhibition above about 20%
# Target sequence (Q9BYT3 whole entry, looked up): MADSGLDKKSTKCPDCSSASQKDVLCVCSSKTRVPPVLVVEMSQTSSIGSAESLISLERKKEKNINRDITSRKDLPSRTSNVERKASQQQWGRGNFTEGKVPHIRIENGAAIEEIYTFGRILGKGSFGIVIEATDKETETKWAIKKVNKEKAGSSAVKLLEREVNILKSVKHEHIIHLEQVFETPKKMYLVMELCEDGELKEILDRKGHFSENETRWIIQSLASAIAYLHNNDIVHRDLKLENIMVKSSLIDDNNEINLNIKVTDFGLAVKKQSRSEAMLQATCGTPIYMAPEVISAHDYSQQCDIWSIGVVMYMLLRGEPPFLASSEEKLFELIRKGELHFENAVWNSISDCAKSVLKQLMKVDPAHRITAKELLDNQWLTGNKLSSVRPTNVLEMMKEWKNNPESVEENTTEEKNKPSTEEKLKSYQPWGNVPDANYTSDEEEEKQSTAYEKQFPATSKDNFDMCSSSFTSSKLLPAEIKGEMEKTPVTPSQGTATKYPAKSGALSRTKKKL
# PD-1 reversal – reversal of PD-1 mediated T-cell inhibition | activation, % (test concentration not listed) | 29,000 tested, under 10 active | AID 2316 | primary human CD4 T cells, PD-L1 beads, CellTiter-Glo 96 h; call rule not given here
# NOMO-1 viab – STK33 inhibitor candidate reducing NOMO-1 cell viability | AID 2330 | NOMO-1 AML viability, CellTiter-Glo luminescence, 72 h | inhibition, % (test concentration not listed) | actives 7.5% (n = 37,000); in the data active = inhibition above about 80%
# A number is an active result; 0 = inactive; ? = inconclusive; - = not tested or not shown.
SMILES,STK33 kin inh,PD-1 reversal,NOMO-1 viab
COc1ccc(-c2nc(SCc3cc(Cl)ccc3OC)n[nH]2)cc1,0,-,0
Cc1ccc(S(=O)(=O)N(C)C[C@@H]2Oc3ccc(NC(=O)Nc4ccc5c(c4)OCO5)cc3CC(=O)N([C@H](C)CO)C[C@H]2C)cc1,0,0,0
Cc1cc(C)c2oc(-c3ccc(C)c(NC(=O)COc4ccc(Cl)cc4)c3)nc2c1,0,-,0
COc1ccc(C(=O)CCC(=O)Nc2ccc(C(=O)O)cc2)cc1OC,0,0,0
C[C@H]1CN([C@@H](C)CO)C(=O)Cc2cc(NC(=O)Cc3cn(C)c4ccccc34)ccc2O[C@H]1CN(C)Cc1ccc(Oc2ccccc2)cc1,0,0,?
COc1ccc(OC)c(S(=O)(=O)N2CCC(C(=O)Nc3cc(Cl)ccc3Oc3ccccc3)CC2)c1,0,0,0
COc1cc(C[C@H]2C(=O)OC[C@@H]2Cc2ccc(O[C@@H]3O[C@H](CO)[C@@H](O)[C@H](O)[C@H]3O)c(OC)c2)ccc1O,0,0,0
COC(=O)c1c(-c2ccccc2)csc1NC(=O)c1cc(-c2cccnc2)nc2ccccc12,0,-,104
CC(C)(C)c1ccc(CSCC(=O)Nc2ccccc2C#N)cc1,-,0,0
Cc1ccc(OCCCCSc2nc(C)cc(=O)[nH]2)c(C)c1,0,0,0
COc1ccc(S(=O)(=O)N(C)C[C@H]2Oc3c(NC(=O)Nc4ccc(C(F)(F)F)cc4)cccc3C(=O)N([C@@H](C)CO)C[C@@H]2C)cc1,-,0,112
N#Cc1c(-c2ccccc2)n2c(-c3ccccc3)nn(-c3ccccc3)c2nc1=O,-,0,0
CCOC(=O)Nc1cc(=O)c2ccccc2o1,0,0,119
Cc1nn(CC(O)COc2ccc3cc(Br)ccc3c2)c(C)c1Cl (stereo not given),0,0,0
C[C@H]1CN([C@@H](C)CO)C(=O)Cc2cc(NC(=O)Nc3ccc(C(F)(F)F)cc3)ccc2O[C@@H]1CN(C)Cc1ccc(-c2ccccc2)cc1,0,0,127
C[C@@H]1CN([C@@H](C)CO)C(=O)Cc2cc(NC(=O)CCC(F)(F)F)ccc2O[C@@H]1CN(C)Cc1ccc(C(=O)Nc2ccccc2N)cc1,-,0,91
COc1ccc(S(=O)(=O)N(C)C[C@@H]2Oc3ccc(NC(=O)Nc4ccc5c(c4)OCO5)cc3CC(=O)N([C@H](C)CO)C[C@@H]2C)cc1,0,0,114
COc1ccc(CN(C)C[C@H]2Oc3c(NC(=O)Nc4ccc(C(F)(F)F)cc4)cccc3C(=O)N([C@@H](C)CO)C[C@H]2C)cc1,-,-,0
COc1ccc(S(=O)(=O)N(C)C[C@H]2Oc3c(NC(=O)Nc4ccc(C(F)(F)F)cc4)cccc3C(=O)N([C@H](C)CO)C[C@@H]2C)cc1,-,0,?
O=C(CSc1nc2ccccc2[nH]1)Nc1cccc(C(F)(F)F)c1,0,-,0
C[C@@H]1CN([C@H](C)CO)C(=O)Cc2cc(NC(=O)CCCCCC(=O)Nc3ccccc3N)ccc2O[C@H]1CN(C)Cc1ccc(Cl)c(Cl)c1,-,0,108
O=C(COc1cc(O)c2c(=O)c3ccccc3oc2c1)c1ccc(Cl)cc1,0,0,117
Cc1ccc(S(=O)(=O)N(Cc2cc3cccc(C)c3[nH]c2=O)c2ccccc2)cc1,0,0,116
C[C@@H]1CN([C@H](C)CO)C(=O)Cc2cc(NC(=O)Nc3ccc(F)cc3)ccc2O[C@H]1CN(C)Cc1ccc(Oc2ccccc2)cc1,0,0,123.3
COc1ccc(S(=O)(=O)Nc2ccc3c(c2)C(=O)N([C@H](C)CO)C[C@H](C)[C@H](CN(C)C(=O)Nc2ccc(C(F)(F)F)cc2)OCCCC[C@@H](C)O3)cc1,0,0,134
SMILES,STK33 kin inh,PD-1 reversal,NOMO-1 viab
O=c1c2ccccc2nc(/C=C/c2cc(Br)ccc2O)n1CCCO,0,0,108
S=C(NCc1csc2ccccc12)NCC1CC1,-,0,0
CCn1c(SCC(=O)Nc2cc(Cl)ccc2Cl)nnc1-c1ccccc1OC,0,0,0
S=c1[nH][n+]2c(-c3ccccc3)cc(-c3ccccc3)nc2s1,-,0,0
CCOc1ccc(NC(=O)C(C)Sc2nc3ccc(F)cc3[nH]2)cc1 (stereo not given),0,-,0
COc1cc(O)c(C(=O)c2c(C)cc(O)cc2OC)c(O)c1,0,0,121.1
CC(C)c1ccc(S(=O)(=O)NCc2cccnc2)cc1,0,-,-
CN(C1CCCCC1)S(=O)(=O)c1cc(Cl)ccc1Cl,-,0,0
C[C@@H]1CN([C@@H](C)CO)C(=O)c2cccc(NS(=O)(=O)c3ccccc3)c2O[C@@H]1CN(C)Cc1ccc(-c2ccccc2)cc1,-,0,98.0

# Bioassay records deposited in PubChem by Broad Institute.
